Inconclusive results are not listed. Where a call stands in place of a potency, no number is given. Active and inactive are the calls of the source. Unless noted, calls follow the shape of the dose curve; as a rule, active = well fitted curve in the direction sought with a large enough effect; inconclusive = small, poorly fitted or top-dose-only effect, or another doubt; inactive = no such curve, though single readings can be large; an effect the other way counts as inactive or inconclusive.
Experiments:
Furin (Homo sapiens) = Furin (Homo sapiens) (UniProt P09958); assay: Furin counterscreen qHTS for Zika virus inhibitors (AID 1347149);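 also: purified recombinant full-length human furin enzyme at 5 nM; fluorescence gain from furin cutting a BOC-RVRR-AMC peptide substrate over 15 min; top concentration of the series differs between compounds; nearly all actives have a fitted effect of over 70% in size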
Sequence of Furin (Homo sapiens) (P09958 whole entry, looked up): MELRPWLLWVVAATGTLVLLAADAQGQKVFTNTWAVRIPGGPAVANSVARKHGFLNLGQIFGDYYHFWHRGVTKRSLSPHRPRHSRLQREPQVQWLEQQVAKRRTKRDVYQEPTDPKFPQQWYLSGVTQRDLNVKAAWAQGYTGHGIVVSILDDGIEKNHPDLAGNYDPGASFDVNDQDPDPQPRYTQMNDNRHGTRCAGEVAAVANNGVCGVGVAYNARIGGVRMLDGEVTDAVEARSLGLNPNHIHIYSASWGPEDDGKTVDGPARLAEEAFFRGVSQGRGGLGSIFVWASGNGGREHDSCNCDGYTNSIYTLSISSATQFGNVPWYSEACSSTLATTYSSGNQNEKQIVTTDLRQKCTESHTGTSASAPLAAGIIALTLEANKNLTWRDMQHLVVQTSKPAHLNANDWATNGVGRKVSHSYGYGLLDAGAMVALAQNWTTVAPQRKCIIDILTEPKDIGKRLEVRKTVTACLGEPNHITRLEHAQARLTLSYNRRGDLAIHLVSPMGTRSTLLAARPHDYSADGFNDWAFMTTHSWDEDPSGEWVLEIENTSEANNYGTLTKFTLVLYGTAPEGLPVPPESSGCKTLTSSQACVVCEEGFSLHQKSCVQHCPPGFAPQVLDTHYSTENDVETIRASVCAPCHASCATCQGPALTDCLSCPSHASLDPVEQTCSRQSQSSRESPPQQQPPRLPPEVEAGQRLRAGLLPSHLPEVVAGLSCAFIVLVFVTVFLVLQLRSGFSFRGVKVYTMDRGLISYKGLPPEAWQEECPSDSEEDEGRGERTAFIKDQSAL
Summary of the method: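 Counterscreen measures cleavage of 2 microM BOC-RVRR-AMC, below its ~15 microM Km, by 5 nM full-length human furin at pH 7.0 after a 15-min compound preincubation. Inhibition derives from the 15-min fluorescence increase at 37C.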

[1] = test system: Zika virus NS2B-NS3 protease (unlinked); assay: Optimization of GU AMC qHTS for Zika virus inhibitors: Unlinked NS2B-NS3 protease assay (AID 1347151); also: series mostly up to about 52 µM; nearly all actives have a fitted effect of over 80% in size
Summary of the method: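 Fluorescence gain (340/450 nm) over 15 min at room temperature, ~20% conversion, gave percent inhibition fitted to a 4-parameter Hill equation; enzyme was unlinked NS2B-NS3 (25 nM final), pH 8.0 Tris buffer.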

[2] = Vero cells viability qHTS for Zika virus inhibitors (AID 1347167)
Summary of the method: (§1)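 Luminescent ATP readout (CellTiter Glo) after 30 min at 37 degrees C gives viability; cells in DMEM + 4% FBS were treated 24 to 48 hours with compound, following overnight attachment.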

[3] = HepG2 cells viability qHTS for Zika virus inhibitors (AID 1347168)
Summary of the method: as §1

[4] = Tertiary RLuc qRT-PCR qHTS assay for Zika virus inhibitors (AID 1347169); also: top concentration of the series differs between compounds; nearly all actives have a fitted effect of over 55% in size
Summary of the method: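 Orthogonal cell-based readout: luminescence measured 1-1.5 hrs after adding live-cell Renilla substrate to Vero cells that had been infected with ZIKV-RLuc (MOI 1-2) post-compound, incubated 48-72 hrs at 37 degrees C.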

[5] = Counterscreen qHTS for small molecule stabilizers of the endoplasmic reticulum resident proteome: GLuc-NoTag assay (AID 1508627); also: series mostly up to about 76 µM
Summary of the method: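 Counterscreen line: SH-SY5Y-GLuc-NoTag cells, treated with compound 19 hr before a 4 hr, 100 nM thapsigargin calcium depletion. Secreted Gaussia luciferase in the medium was measured by luminescence after coelenterazine was added (0.07x final), with cells unlysed.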

[6] = Confirmatory qHTS for small molecule stabilizers of the endoplasmic reticulum resident proteome: Secreted ER Calcium Modulated Protein (SERCaMP) assay (AID 1508628); also: potency is read from the fitted curve at half-maximal effect; nearly all actives have a fitted effect of over 40% in size
Summary of the method: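 Reporter secretion upon ER calcium depletion (100 nM thapsigargin, 4 h, 37C) is measured as medium luminescence with coelenterazine, after 16 h compound pretreatment of SH-SY5Y-GLuc-SERCaMP cells; primary at three concentrations up to 38.3 uM, follow-up at 11 (up to 76.6 uM).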

[7] = Cell Viability qHTS for small molecule stabilizers of the endoplasmic reticulum resident proteome (AID 1508629); conditions: cell viability counter-screen, 100 nM thapsigargin for final 4 h;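 also: human SH-SY5Y neuroblastoma cells carrying the GLuc-SERCaMP reporter; compound exposure about 46 h in total before the viability read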
[8] = Primary qHTS for small molecule stabilizers of the endoplasmic reticulum resident proteome: Secreted ER Calcium Modulated Protein (SERCaMP) assay (AID 1508630); also: potency is read from the fitted curve at half-maximal effect
Summary of the method: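 The SH-SY5Y reporter protocol was run at 3 concentrations up to 38.3 uM (primary) or 11 concentrations (follow-up): 16 h compound, 100 nM thapsigargin for 4 h, then extracellular luciferase luminescence.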

[9] = target: Estrogen receptor (Homo sapiens) (UniProt P03372); assay: qHTS assay for small molecule antagonists of estrogen receptor alpha signaling (AID 588513; active = well fitted curve in the direction sought with a large enough effect in the signal ratio, with a control signal flat, not every such curve was filed as active; the % refers to the signal ratio)
Sequence of Estrogen receptor (Homo sapiens) (P03372 whole entry, looked up): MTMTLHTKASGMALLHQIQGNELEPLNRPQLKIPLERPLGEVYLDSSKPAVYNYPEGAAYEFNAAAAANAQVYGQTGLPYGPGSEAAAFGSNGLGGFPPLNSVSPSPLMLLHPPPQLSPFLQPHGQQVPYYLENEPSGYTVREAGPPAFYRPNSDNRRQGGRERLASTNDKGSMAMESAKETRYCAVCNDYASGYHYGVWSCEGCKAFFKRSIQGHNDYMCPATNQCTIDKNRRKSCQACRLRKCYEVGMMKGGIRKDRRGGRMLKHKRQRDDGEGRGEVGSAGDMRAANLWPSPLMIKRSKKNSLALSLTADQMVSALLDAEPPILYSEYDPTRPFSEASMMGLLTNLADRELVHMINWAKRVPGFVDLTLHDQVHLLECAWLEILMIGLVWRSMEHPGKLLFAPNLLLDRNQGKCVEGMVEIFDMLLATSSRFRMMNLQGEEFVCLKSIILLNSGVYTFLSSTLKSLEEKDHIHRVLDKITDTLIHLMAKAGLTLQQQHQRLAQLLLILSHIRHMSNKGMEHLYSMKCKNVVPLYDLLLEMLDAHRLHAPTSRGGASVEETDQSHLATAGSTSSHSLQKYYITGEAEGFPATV
Summary of the method: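 Antagonist mode: inhibition of 0.5 nM 17-beta-estradiol-driven beta-lactamase reporter in HEK 293 ER-alpha-UAS-bla cells, 18 h at 37C, CCF4 readout after 2 h at RT. Normalised to estradiol and DMSO; titration fitted to Hill.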

[10] = target: Estrogen receptor (Homo sapiens) (UniProt P03372); assay: qHTS assay for small molecule agonists of estrogen receptor alpha signaling (AID 588514; calls by dose curve; also: nearly all actives have a fitted effect of over 70% in size)
Summary of the method: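 EC50 and efficacy came from Hill fits of beta-lactamase reporter signal (CCF4 dye, 2 h at room temperature) scaled between DMSO and 20 nM 17-beta-estradiol. Agonist mode: HEK293 ER-alpha-UAS-bla cells in charcoal/dextran-stripped serum medium, 18 h compound exposure at 37 C.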

[11] = target: Peroxisome proliferator-activated receptor gamma (Homo sapiens) (UniProt P37231); assay: qHTS assay for small molecule agonists of peroxisome proliferator-activated receptor gamma signaling (AID 588536; active = well fitted curve in the direction sought with a large enough effect in the signal ratio, with a control signal flat, not every such curve was filed as active; the % refers to the signal ratio)
Sequence of Peroxisome proliferator-activated receptor gamma (Homo sapiens) (P37231 whole entry, looked up): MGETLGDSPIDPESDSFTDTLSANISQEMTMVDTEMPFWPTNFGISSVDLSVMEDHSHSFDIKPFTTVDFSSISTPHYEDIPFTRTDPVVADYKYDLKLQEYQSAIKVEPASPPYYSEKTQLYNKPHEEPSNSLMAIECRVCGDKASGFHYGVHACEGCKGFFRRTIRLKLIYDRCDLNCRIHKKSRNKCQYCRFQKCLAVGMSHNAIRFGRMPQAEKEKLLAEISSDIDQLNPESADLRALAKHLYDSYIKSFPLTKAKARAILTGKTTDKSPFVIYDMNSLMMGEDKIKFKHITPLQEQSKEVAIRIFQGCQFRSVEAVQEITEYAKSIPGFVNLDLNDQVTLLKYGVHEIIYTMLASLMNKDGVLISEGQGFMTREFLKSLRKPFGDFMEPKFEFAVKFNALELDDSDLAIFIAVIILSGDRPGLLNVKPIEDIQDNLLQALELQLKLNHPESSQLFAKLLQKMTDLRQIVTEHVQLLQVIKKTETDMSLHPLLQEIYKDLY
Summary of the method: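 This is an agonist-mode beta-lactamase reporter assay in HEK293 PPAR-gamma-UAS-bla cells with 1% charcoal/dextran FBS. Compound titrations ran 16 h at 37 C before CCF4 detection. EC50 and efficacy are Hill fits scaled to 2 uM rosiglitazone (100%) and DMSO basal.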

[12] = target: Vitamin D3 receptor (Homo sapiens) (UniProt P11473); assay: qHTS assay for small molecule antagonists of vitamin D receptor signaling (AID 588541; calls by dose curve;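 also: receptor activated by calcitriol during compound treatment; series mostly up to about 77 µM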)
Sequence of Vitamin D3 receptor (Homo sapiens) (P11473 whole entry, looked up): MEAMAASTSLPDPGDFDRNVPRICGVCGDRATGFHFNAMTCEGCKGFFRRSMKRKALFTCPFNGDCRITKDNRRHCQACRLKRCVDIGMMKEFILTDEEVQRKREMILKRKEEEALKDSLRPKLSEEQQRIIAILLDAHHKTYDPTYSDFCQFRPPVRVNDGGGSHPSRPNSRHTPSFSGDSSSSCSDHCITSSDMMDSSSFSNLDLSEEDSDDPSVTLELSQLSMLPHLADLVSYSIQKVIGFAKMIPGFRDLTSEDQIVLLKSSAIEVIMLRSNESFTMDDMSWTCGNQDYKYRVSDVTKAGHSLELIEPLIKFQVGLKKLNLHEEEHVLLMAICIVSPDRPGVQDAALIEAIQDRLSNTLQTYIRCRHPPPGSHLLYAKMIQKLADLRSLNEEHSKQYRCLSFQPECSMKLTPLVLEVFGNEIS
Summary of the method: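 Antagonist-mode beta-lactamase reporter assay: HEK293T VDR-UAS-bla cells were exposed to titrated compound alongside 1-alpha,25-dihydroxyvitamin D3 at 3 nM final for 16 h. Values were normalized to the 50 nM agonist control and DMSO basal, with IC50 and efficacy from Hill equation fits.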

[13] = target: Vitamin D3 receptor (Homo sapiens) (UniProt P11473); assay: qHTS assay for small molecule agonists of vitamin D receptor signaling (AID 588543; calls by dose curve)
Summary of the method: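 Agonist-mode beta-lactamase reporter: HEK293T VDR-UAS-bla cells in charcoal-stripped 2% FBS, compound series 16 h 37 C, CCF4 2 h RT. EC50 from Hill fit, scaled against DMSO and 50 nM calcitriol control.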

[14] = qHTS assay for small molecule agonists of retinoid X receptor alpha signaling (AID 588544; calls by dose curve); conditions: HEK293T RXRa-UAS-bla, beta-lactamase reporter, 18 h; 530 nm emission
[15] = target: Retinoic acid receptor RXR-alpha (Homo sapiens) (UniProt P19793); assay: as above
Sequence of Retinoic acid receptor RXR-alpha (Homo sapiens) (P19793 whole entry, looked up): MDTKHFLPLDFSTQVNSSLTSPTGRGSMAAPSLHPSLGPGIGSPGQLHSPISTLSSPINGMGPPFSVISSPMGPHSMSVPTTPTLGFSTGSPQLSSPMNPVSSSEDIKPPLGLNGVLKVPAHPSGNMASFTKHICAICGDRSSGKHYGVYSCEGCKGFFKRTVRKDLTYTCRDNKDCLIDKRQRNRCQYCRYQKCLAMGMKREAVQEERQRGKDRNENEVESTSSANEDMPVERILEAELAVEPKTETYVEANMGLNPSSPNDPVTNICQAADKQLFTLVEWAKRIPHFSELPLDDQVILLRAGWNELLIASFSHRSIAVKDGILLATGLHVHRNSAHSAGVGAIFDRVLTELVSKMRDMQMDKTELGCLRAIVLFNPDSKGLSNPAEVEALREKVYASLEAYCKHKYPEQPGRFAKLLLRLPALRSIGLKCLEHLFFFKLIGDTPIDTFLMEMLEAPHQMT

[16] = target: Thyroid hormone receptor beta (Homo sapiens) (UniProt P10828); assay: qHTS assay for small molecule agonists of thyroid hormone receptor beta signaling (AID 588545; calls by dose curve)
Sequence of Thyroid hormone receptor beta (Homo sapiens) (P10828 whole entry, looked up): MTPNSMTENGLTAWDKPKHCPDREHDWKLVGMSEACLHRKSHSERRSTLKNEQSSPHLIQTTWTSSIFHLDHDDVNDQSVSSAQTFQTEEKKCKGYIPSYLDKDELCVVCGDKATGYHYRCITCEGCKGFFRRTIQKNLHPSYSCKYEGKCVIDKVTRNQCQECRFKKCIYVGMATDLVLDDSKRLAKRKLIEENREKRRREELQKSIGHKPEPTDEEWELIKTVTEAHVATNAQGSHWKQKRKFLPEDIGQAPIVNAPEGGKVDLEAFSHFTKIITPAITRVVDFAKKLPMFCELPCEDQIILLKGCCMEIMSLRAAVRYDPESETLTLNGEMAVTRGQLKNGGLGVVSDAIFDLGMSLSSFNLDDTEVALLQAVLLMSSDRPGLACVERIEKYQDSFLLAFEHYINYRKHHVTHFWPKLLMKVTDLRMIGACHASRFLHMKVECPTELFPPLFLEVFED
Summary of the method: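 Cells (2500/well) were seeded, incubated 4 hrs at 37 C, dosed with a compound series, incubated 18 hrs, loaded with CCF4 dye for 2 hrs at RT, then read for fluorescence. Data were scaled between DMSO (0%) and 10 nM T3 (100%).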

[17] = qHTS assay for small molecule antagonists of retinoid X receptor alpha signaling (AID 588546; active = well fitted inhibition curve with a large enough effect in the signal ratio, with a control signal flat, not every such curve was filed as active; the % refers to the signal ratio;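 also: cells stimulated with 9-cis-retinoic acid as agonist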); conditions: HEK293T RXRa-UAS-bla, beta-lactamase ratio, antagonist mode; measured here: W530 green channel, cytotoxicity proxy
Summary of the method: (§2)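 Beta-lactamase reporter inhibition, read as CCF4 fluorescence ratio (ex 405, em 460/530 nm) after 2 h at RT. HEK293T UAS-bla cells, 2500/well, were stimulated with 9-cis-RA at 500 or 100 nM final alongside test compound for 18 h at 37 C.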

[18] = target: Retinoic acid receptor RXR-alpha (Homo sapiens) (UniProt P19793); assay: as above; conditions: HEK293T RXRa-UAS-bla, beta-lactamase ratio, antagonist mode
Summary of the method: as §2

[19] = qHTS assay for small molecule agonists of the antioxidant response element (ARE) signaling pathway (AID 651741; active = well fitted activation curve with a large enough effect in the signal ratio; the % refers to the signal ratio)
Summary of the method: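 Beta-lactamase reporter under ARE control in HepG2 cells, 2,000 per well, was induced by 16 h compound treatment at 37 C. Read-out was fluorescence from LiveBLAzer B/G FRET substrate after 2 h at room temperature.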

[20] = qHTS assay for small molecule activators of the p53 signaling pathway (AID 651743; active = well fitted activation curve with a large enough effect in the signal ratio, not every such curve was filed as active; the % refers to the signal ratio; also: series mostly up to about 92 µM); conditions: HCT-116 p53RE-bla, beta-lactamase FRET ratio, 16 h; activation: stronger effect = higher value
Summary of the method: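 After 16 hours compound treatment at 37 C, HCT-116 cells stably expressing p53RE-driven beta-lactamase were loaded with LiveBLAzer B/G FRET substrate for 2 hours at room temperature. Fluorescence intensity served as the p53 activation read-out.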

[21] = qHTS assay for small molecule activators of the nuclear factor-kappa B (NF-kB) signaling pathway (AID 651749; active = well fitted activation curve with a large enough effect in the signal ratio; the % refers to the signal ratio; also: series mostly up to about 77 µM); conditions: NF-kB-bla ME-180 cells, beta-lactamase FRET ratio, 16 h; activation: stronger effect = higher value
Summary of the method: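 Activation measured after 16 hr compound treatment at 37C, 5% CO2, of 2,000 ME-180 cells/well stably expressing an NF-kB response element–driven beta-lactamase reporter, via FRET-disruption fluorescence.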

[22] = qHTS assay for environmental chemicals that activate the Aryl hydrocarbon Receptor (AhR) signaling pathway (AID 651777); conditions: 1A2-DRE human hepatoma cells, luciferase, 24 h; activation: stronger effect = higher value; also: nearly all actives have a fitted effect of over 15% in size
Summary of the method: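 1A2-DRE human hepatoma reporter line; 1,200 cells/well; cmpd or DMSO 24 h, 37 C/5% CO2; One-Glo 30 min RT; luciferase lum.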

[23] = target: Peroxisome proliferator-activated receptor alpha (Homo sapiens) (UniProt Q07869); assay: qHTS assay for small molecule agonists of the peroxisome proliferator-activated receptor alpha (PPARalpha) signaling pathway (AID 651778); conditions: PathHunter PPARalpha complementation, chemiluminescence, 6 h; stronger effect = higher value
Sequence of Peroxisome proliferator-activated receptor alpha (Homo sapiens) (Q07869 whole entry, looked up): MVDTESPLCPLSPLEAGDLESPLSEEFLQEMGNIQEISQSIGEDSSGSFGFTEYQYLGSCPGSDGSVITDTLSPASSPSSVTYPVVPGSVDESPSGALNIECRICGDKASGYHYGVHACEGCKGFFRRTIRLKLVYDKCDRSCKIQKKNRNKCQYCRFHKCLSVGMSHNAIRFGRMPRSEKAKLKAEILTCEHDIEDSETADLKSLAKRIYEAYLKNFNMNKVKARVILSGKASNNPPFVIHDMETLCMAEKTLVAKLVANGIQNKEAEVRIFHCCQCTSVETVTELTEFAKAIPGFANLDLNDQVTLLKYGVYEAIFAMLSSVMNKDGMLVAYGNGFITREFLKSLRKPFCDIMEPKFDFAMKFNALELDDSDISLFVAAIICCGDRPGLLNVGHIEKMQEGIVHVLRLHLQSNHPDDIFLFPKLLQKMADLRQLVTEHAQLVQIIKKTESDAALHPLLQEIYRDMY
Summary of the method: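 Chemiluminescence from complemented enzyme reported PPARalpha activation in cells after 6 hr of compound treatment at 37 C. The detection reagent was incubated for 60 min at room temperature, and compounds were scored as agonists.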

[24] = qHTS assay for small molecule agonists of the antioxidant response element (ARE) signaling pathway measured by Nrf2-dependant transcriptional activity - cell viability counter screen (AID 720653; active = well fitted curve in the direction sought with a large enough effect in the repeat runs; an effect the other way counts as inactive or inconclusive); conditions: ARE-bla HepG2 viability, CellTiter-Glo ATP luminescence, 16 h; max response: stronger effect = lower value
Summary of the method: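 Cytotoxicity counter screen: intracellular ATP quantified by CellTiter-Glo luminescence in the same ARE-bla HepG2 plates, after 16 h compound exposure and a 2 h beta-lactamase substrate step.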

[25] = qHTS assay for cell viability of HEK293 cells (AID 743288); conditions: ATP luminescence (CellTiter-Glo), 18 h; max response: stronger effect = lower value; also: nearly all actives have a fitted effect of over 50% in size
Summary of the method: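 Readout is luciferase-coupled ATP content (CellTiter-Glo luminescence, 30 min room temperature) as a measure of metabolically competent cells. Parental HEK293 cells were plated 5 h or more before compound addition, then treated 18 h at 37 C.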

[26] = qHTS assay for cell viability of the p53RE-bla HCT-116 cell line (AID 743292); also: nearly all actives have a fitted effect of over 55% in size
Summary of the method: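 HCT-116 p53RE-bla cells seeded 4,000/well; 5 h at 37 C; compound (DMSO) added; 16 h at 37 C; CellTiter-Glo added, 30 min RT; luminescence read.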

[27] = target: Nuclear receptor subfamily 1 group I member 2 (Rattus norvegicus) (UniProt Q9R1A7); assay: qHTS assay for small molecule activators of the rat pregnane X receptor (rPXR) signaling pathway (AID 651751; call rule not given here); conditions: rPXR reporter cells, luciferase (One-Glo), 24 h
Sequence of Nuclear receptor subfamily 1 group I member 2 (Rattus norvegicus) (Q9R1A7 whole entry, looked up): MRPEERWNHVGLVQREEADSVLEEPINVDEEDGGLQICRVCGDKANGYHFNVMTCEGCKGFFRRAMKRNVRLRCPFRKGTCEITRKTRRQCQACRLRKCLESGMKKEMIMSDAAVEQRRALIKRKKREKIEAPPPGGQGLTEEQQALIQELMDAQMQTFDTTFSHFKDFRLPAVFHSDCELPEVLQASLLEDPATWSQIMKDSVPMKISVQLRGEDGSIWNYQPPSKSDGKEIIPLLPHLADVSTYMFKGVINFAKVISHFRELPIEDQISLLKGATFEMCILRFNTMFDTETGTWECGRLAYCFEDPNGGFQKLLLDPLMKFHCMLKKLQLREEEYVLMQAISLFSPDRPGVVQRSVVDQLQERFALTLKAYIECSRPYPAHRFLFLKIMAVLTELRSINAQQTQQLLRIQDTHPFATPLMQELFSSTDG

For `CN1CC[C@@]23CCCCC2C1Cc1ccc(O)cc13` (stereo partly drawn), the Potency (Furin (Homo sapiens)) was “inactive”, the outcome [1] was “inactive” and the Potency [2] was “inactive”. The Potency [3] was “inactive”, the Potency [4] was “inactive” and the Potency [5] was “inactive”. For the same compound, the Potency [6] was 3.98 µM (active), the max response [7] was 30% (inactive) and the Potency [8] was 35.5 µM (active).
In the case of `CC(C)OC(=O)Nc1ccccc1`, the Potency [9] is reported as “inactive”, the Potency [10] is reported as “inactive” and the outcome [11] is reported as “inactive”. For the same compound, the outcome [12] was “inactive”, the Potency [13] was “inactive” and the max response [14] was -15.4%. For the same compound, the outcome [15] was “inactive”, the Potency [16] was “inactive” and the max response [17] was -6.41%. For the same compound, the max response [18] was -6.43% (inactive), the Potency [19] was “inactive” and the activation [20] was -1.81% (inactive). For the same compound, the activation [21] was 0.27% (inactive), the activation [22] was 12.4% (inactive) and the max response [23] was -0.246% (inactive). For the same compound, the max response [24] was -3.27% (inactive), the max response [25] was -1.53% (inactive) and the outcome [26] was “inactive”. The Potency (Furin (Homo sapiens)) was “inactive”, the outcome [1] was “inactive” and the Potency [2] was “inactive”. For the same compound, the Potency [3] was “inactive”, the Potency [4] was “inactive” and the max response [27] was 10.9% (inactive).
